In the library only some 13% were active in any assay of this set; here they are far more common.
Pf growth 96h – P. falciparum growth inhibition at 96 hours. Potency, µM (doses to about 28.7 µM), without a hit: top-dose activity change, negative = inhibition, most hits filed as inhibitors. AID 504834. actives 6.9% (n = 320,000). P. falciparum luciferase reporter growth, 96 h; also: potency is read from the fitted curve at half-maximal effect
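Compounds incubated with erythrocytes infected by luciferase-expressing P. falciparum (2% hematocrit, 0.05% parasitemia final) for 96 hours, 37 C in 5% CO2. Growth inhibition scored as decreased luciferase luminescence.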
Pf growth 48h – inhibits P. falciparum growth in the first generation, 48 h; P. falciparum luciferase growth in erythrocytes, 48 h; Potency, µM (series often up to 28.7 µM), without a hit: at the top dose activity change, negative = inhibition, hits mostly inhibitors; actives 5.9% (n = 310,000); also: potency is read from the fitted curve at half-maximal effect
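Luciferase-expressing P. falciparum in infected erythrocytes (2% hematocrit, 0.1% parasitemia final) in RPMI 1640/0.5% Albumax were exposed to compound for 48 hours at 37 C, 5% CO2; growth read as luminescence.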
HCV inh – inhibitors of hepatitis C virus infection; AID 651820; Potency, µM (highest dose often 41.8 µM), for the others: at the highest dose activity change, negative = inhibition, usual class: inhibitors; actives 3.4% (n = 340,000); Huh7.5.1 HCVcc-Cre infection, luciferase reporter, 44 h; also: potency is read from the fitted curve at half-maximal effect
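Antiviral activity was scored by luciferase reporter output from cells infected with HCVcc-Cre (~0.5 moi) in presence of compound, 44 h infection period, cells seeded 1,000/well 4 h prior.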
HCMV inh – human cytomegalovirus inhibition; HFF cells, HCMV-luciferase reporter, 72 h; stronger effect = lower value; activity change, negative = inhibition, % at 57.5 µM; actives 4.5% (n = 410,000); AID 1259415; in the data active = activity change below about -60%; inconclusive = no clear call, values can overlap the other calls; inactive = above about -39%
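Two compound doses tested in HFFs infected with HCMV-luciferase, MOI 1 PFU/cell, 72 h at 37C. Lysate luminescence read with OneGlo; data normalized against buffer-only and 10uM Salinomycin inhibitor controls.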
* hit, by the source's call; i = inactive; ? = inconclusive; / = no result shown; ! = not active in a repeat. Unless noted, calls follow the shape of the dose curve; as a rule, active = well fitted inhibition curve with a large enough effect; inconclusive = small, poorly fitted or top-dose-only effect, or another doubt; inactive = no such curve, though single readings can be large or run the other way. % is scaled to controls: 0 for no effect and ±100 for the full control effect.

SMILES	Pf growth 96h	Pf growth 48h	HCV inh	HCMV inh
Cc1csc(NC(=O)CCSCCc2ccccn2)n1	9.28µM*	/	3.0%	-18.4
CCc1ccc(OCC(=O)NNC(=O)c2cnccn2)c(Br)c1	?	10.4µM*	0.7%	99.8
CCOC(=O)c1cc2occc2n1CC(=O)N1CCCc2ccccc21	i	9.28µM*	-21.9%	6.8
NC(=S)N/N=C/c1c(O)c(Br)cc2oc3c(c12)CCCC3	?	3.29µM*	-10.6%	-39.0
COc1ccc(-n2c(SCCNCCO)nc3sc4c(c3c2=O)CCCC4)cc1	9.28µM*	13.1µM*	2.82µM*	-9.1
CC(C)CC(NC(=O)COc1ccccc1)C(=O)O (centres undefined)	11.7µM*	-2.3%	15.4%	-14.3
COc1ccccc1C(=O)N(Cc1ccc(Cl)cc1)C1CCS(=O)(=O)C1 (centres undefined)	11.7µM*	-6.7%	11.5%	-30.7
CCOC(=O)N1CCN(C(=O)CCNS(=O)(=O)c2cc(Br)cnc2N)CC1	189.6%	0.2%	7.4%	13.3
COc1cc(-c2nnc(SCC(=O)N3CCCc4ccccc43)o2)cc(OC)c1OC	/	/	/	-7.7
O=C1CN(S(=O)(=O)c2cc(Br)ccc2Br)CCN1	/	/	-5.0%	-20.0
Cc1ccc(C(=O)Nc2cccnc2)cc1C	/	/	/	40.1
CCCn1c2ccccc2c2cnn(CC(=O)N(CCCOC(C)C)Cc3ccco3)c(=O)c21	/	/	/	-27.0
COc1ccc(/C=N/NC(=O)c2cccc([N+](=O)[O-])c2)cc1OC(=O)c1ccc(C)cc1	32.0%	1.0%	11.6%	-26.2
CCCCCn1c(CN2CCN(C(=O)OCC)CC2)nc2c1c(=O)[nH]c(=O)n2C	?	-11.6%	-3.4%	-0.6
CC[C@H]1CN2CCC1C[C@H]2[C@H](O)c1ccnc2ccc(OC)cc12 (some centres undefined)	0.0522µM*	0.0928µM*	3.0%	-68.3*
CC(C)Oc1ccc(S(=O)(=O)N2CCOCC2)cc1NC(=O)CCCSc1ccccc1	?	?	11.2µM*	-24.8
O=C(OCc1ccccc1)N1CCC2CC1c1cc(N3CCOCC3)ccc12 (centres undefined)	/	/	0.316µM*	14.5
CCCN1C(=O)COc2ccc(-c3n[nH]c(=O)c4ccccc34)cc21	?	11.5%	-22.9%	-101.8*
CCOc1cccc(CNC(=O)c2ccc(N3CCCC3)c(NC(=O)NCc3ccc(F)cc3)c2)c1	/	/	/	-9.5
COC(=O)[C@@]12CCCCN1[C@H](c1ccc(SC3CCCCC3)cc1)[C@H]1C(=O)N(C)C(=O)[C@H]12	?	?	12.9%	15.3
CC(C)CN(C(=O)COC(=O)c1c(Cl)ccc(Cl)c1Cl)C1CCS(=O)(=O)C1 (centres undefined)	11.7µM*	?	-26.9%	-21.3
O=C(CCSc1ccccc1)Nc1ccc(S(=O)(=O)N2CCOCC2)cc1	-29.5%	/	7.0%	26.4
COc1cc2c(cc1OC)C(c1ccccc1N)=NCC2	1.04µM*	2.94µM*	9.4%	4.7
N#C/C(=C/c1cn(-c2ccccc2)nc1-c1cccc(OCc2ccc(F)cc2)c1)C(=O)NCCCn1ccnc1	2.08µM*	3.7µM*	5.62µM*	13.0
Cc1cccc(CNC(=O)CS(=O)(=O)c2cccc3nsnc23)c1	/	/	/	6.8
SMILES	Pf growth 96h	Pf growth 48h	HCV inh	HCMV inh
COC(=O)C1=C(c2ccc(F)cc2OCc2ccccc2)C[C@@H]2CC[C@H]1N2C	?	?	9.1%	-18.4
CN1CCN(CCC(=O)N2c3ccccc3Sc3ccc(Cl)cc32)CC1	34.8%	?	?	-34.4
Cc1ccc(C)c(S(=O)(=O)N2[C@@H]3CC[C@@H](C3)[C@H]2c2nc3c(OCC4CCOCC4)cccc3[nH]2)c1	/	/	/	1.0
Cc1ccc(CNC(=O)CCCCCn2c(=O)c3sccc3n(CC(=O)N3CCCCC3C)c2=O)cc1 (centres undefined)	/	/	/	-2.5
Cc1ccc(N2CCN(C(=O)c3cnn(-c4ccc(C)c(C)c4)c3C3CCNCC3)CC2)c(C)c1	/	/	/	-97.0*
Cc1ccc(C(=O)N/C(=C\c2ccc(Br)cc2)c2nc(=S)[nH][nH]2)cc1	?	-19.7%	26.3%	-70.8*
COCCOc1ccc(C(F)(F)F)cc1NC(=O)Cc1ccc(S(=O)(=O)N2CCOCC2)s1	8.28µM*	11.7µM*	?	-20.8
CN1C(=O)[C@@]2(O[C@H]3c4ccccc4C=CN3C3=C2C(=O)CCC3)c2ccccc21	/	/	/	-29.2
COc1cc(C(=O)N(Cc2cccc(Cl)c2)C2CCS(=O)(=O)C2)cc(OC)c1OC (centres undefined)	/	?	13.1%	20.2
COc1ccc(-c2cc(C(=O)OCC(=O)N(C)C3CCS(=O)(=O)C3)c3ccccc3n2)cc1OC (centres undefined)	-2.6%	41.5%	3.16µM*	-23.0
CCCC(=O)Nc1ccccc1C(=O)OCc1cc(=O)n2nc(C(C)C)sc2n1	/	/	/	89.8
NC(=O)C1CCN(c2ccc(C(F)(F)F)cn2)CC1	?	?	14.4%	19.7
COc1ccc(/C=C2/Sc3ccc(C(=O)NCCN4CCCCCC4)cc3NC2=O)cc1	?	9.28µM*	?	-112.0*
COc1cc(OC)c(Nc2nc3ccccc3c3nncn23)cc1Cl	/	/	/	5.8
Cc1cccc(N2C(=O)c3cccc4c(N(C)CCO)ccc(c34)C2=O)c1	5.86µM*	?	11.2µM*	/
CCC(=O)N1CCCC(C)(C(=O)Nc2ccc3oc(CC)nc3c2)C1 (centres undefined)	/	/	/	18.6
Cc1cccc(NC(=O)c2cc(-c3cc(C)cc(C)c3O)n[nH]2)c1	?	?	11.2µM*	?
O=C(c1ccc(F)cc1)N1CCN2C(=O)c3ccccc3C12c1ccccc1 (centres undefined)	?	0.0%	-4.0%	34.3
O=C(CCN1CCN(CCO)CC1)N1c2ccccc2Sc2ccc(C(F)(F)F)cc21	?	?	12.6µM*	34.6
CCOC(=O)Cn1nnnc1C(C(C)C)N(Cc1cc2c(C)cc(C)cc2[nH]c1=O)C1CCCC1 (centres undefined)	10.2%	6.57µM*	11.5%	-0.9
Cc1cc(C)n(CC(=O)N2c3ccccc3Sc3ccc(C(F)(F)F)cc32)n1	?	10.4µM*	?	-6.5
CCC(c1nnnn1C1CCCCC1)N(Cc1ccco1)Cc1cc2ccc(OC)cc2[nH]c1=O (centres undefined)	-6.6%	7.38µM*	3.55µM*	?
CN1CCN(CCCN2c3ccccc3Sc3ccc(C(F)(F)F)cc32)CC1	9.28µM*	10.4µM*	14.1µM*!	-79.4*!
Cc1ccc(Nc2cc(=O)oc3ccccc23)c(C)c1	0.131µM*	?	8.7%	-31.9
CCCCN(CC)CCCNC(=O)c1cn(C)c2ccc(S(=O)(=O)N(C)C3CCCCC3)cc2c1=O	14.7µM*	?	3.0%	-16.6
Cc1cccc(OCC(=O)Nc2cccc(C(=O)Nc3ccccc3C(=O)O)c2)c1	?	2.6%	6.2%	42.9
